# In PubChem BioAssay (NCATS):
# Records with an inconclusive call do not appear. Entries that show only a call come without a potency. Active and inactive are the calls of the source. The call rests on the fitted dose curve; in most records, active means well fitted inhibition curve with a large enough effect; inconclusive means small, poorly fitted or top-dose-only effect; inactive means no such curve, though single readings can be large or run the other way.
# Biological target: Cytochrome P450 3A4 (Homo sapiens) (UniProt P08684)
# Assay: qHTS Assay for Inhibitors and Substrates of Cytochrome P450 3A4 (AID 884); further: nearly all actives have a fitted effect of over 50% in size
# Summary of the method: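 20 nM human CYP3A4 with 25 uM Luciferin-PPXE (at KM) in 200 mM KPO4, preincubated 10 min with compound; NADPH regeneration started a 60 min RT reaction. Luciferin detected by luminescence, normalized to 57 uM ketoconazole as full inhibition.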
# Potency means the concentration at half of the fitted maximal effect.
# Chain of Cytochrome P450 3A4 (Homo sapiens) (P08684 whole entry, looked up): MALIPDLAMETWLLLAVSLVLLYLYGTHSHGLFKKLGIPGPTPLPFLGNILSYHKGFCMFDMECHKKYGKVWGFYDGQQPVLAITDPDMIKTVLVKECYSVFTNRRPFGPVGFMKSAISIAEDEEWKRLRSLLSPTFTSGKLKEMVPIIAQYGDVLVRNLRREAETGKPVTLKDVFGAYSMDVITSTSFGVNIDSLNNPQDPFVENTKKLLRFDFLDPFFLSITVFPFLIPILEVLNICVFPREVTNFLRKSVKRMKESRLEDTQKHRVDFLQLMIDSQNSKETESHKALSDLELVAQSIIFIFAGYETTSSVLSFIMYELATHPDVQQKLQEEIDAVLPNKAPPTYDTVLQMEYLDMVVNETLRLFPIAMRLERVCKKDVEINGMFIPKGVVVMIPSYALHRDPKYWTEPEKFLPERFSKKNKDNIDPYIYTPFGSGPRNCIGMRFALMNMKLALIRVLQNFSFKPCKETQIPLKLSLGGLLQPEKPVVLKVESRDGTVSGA
row,SMILES,Potency
1,Cc1ccc(S(=O)(=O)N[C@@H]2COC(=O)C/C=C\[C@H](C)COC(=O)N[C@@H](C)C(=O)C/C=C\[C@H]2C)cc1,3.16 µM (active)
2,COC(=O)[C@@H]1C[C@@]2(O)[C@H](O)[C@H](O)[C@H](O)C[C@H]2N1Cc1cccc2ccccc12,inactive
3,CCC1=C(OC(=O)N(CC)CC)N2C(=O)OC(=NCc3ccccc3)[C@]2(C)[C@H]2C1=CC[C@H]1C(=O)N(CC(=O)OC)C(=O)[C@H]12,5.01 µM (active)
4,FC(F)(F)c1cccc(-c2noc(-c3cc(-c4ccccc4)c(C(F)(F)F)s3)n2)c1,inactive
5,OB(O)c1cc2ccccc2o1,inactive
6,COC(=O)[C@@H]1C[C@H]2CC[C@H](O)C[C@H]2N1Cc1ccc(N2CCN(C)CC2)cc1,inactive
7,O=c1oc2ccccc2c2oc3cc(O)c(O)cc3c12,20 µM (active)
